Exocytosis inh = blocks lytic granule exocytosis. TALL-104 LAMP-1 surface exposure, flow cytometry; cells stimulated with thapsigargin and PMA. inhibition, % at 10 µM. hit rate 0.66% among 360,000;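 active = inhibition above about 55%, limit read from the data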
NTR1 agonist = activates human neurotensin receptor 1; NTR1-U2OS beta-arrestin-GFP spot imaging, agonist mode; activation, % at 20 µM; hit rate 0.17% among 330,000;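 active = activation at or above 40% of the spot to cytoplasm intensity ratio, with at least 20 cells analyzed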;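 note: 0% = DMSO without peptide and 100% = 100 nM NTR1 peptide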
Target sequence (P30989 whole entry, looked up): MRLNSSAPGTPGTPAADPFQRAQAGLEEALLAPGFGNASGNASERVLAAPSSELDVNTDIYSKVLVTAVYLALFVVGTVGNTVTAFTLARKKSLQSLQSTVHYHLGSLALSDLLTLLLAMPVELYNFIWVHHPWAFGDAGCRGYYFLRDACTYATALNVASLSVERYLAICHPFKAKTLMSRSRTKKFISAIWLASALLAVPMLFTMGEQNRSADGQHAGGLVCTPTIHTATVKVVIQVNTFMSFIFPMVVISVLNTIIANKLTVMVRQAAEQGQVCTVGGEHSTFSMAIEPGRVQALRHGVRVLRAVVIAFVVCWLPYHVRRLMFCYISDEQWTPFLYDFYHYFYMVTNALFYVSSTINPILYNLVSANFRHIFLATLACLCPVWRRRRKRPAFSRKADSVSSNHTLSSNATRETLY
Beta2AR agonist = activates human beta-2 adrenergic receptor causing internalization. Am2.2-beta2AR cells, FAP receptor internalization, flow cytometry. response, % (no concentration beside the values). hit rate 0.43% among 340,000;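 active = response above a set limit, near 3 SD of response in nonfluorescent compounds, cut at about 42% in these data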
m5-HT2A agonist = agonists of mouse serotonin 5-HT2A receptor (HTR2A). hit rate 0.66% among 360,000. CHO-K1 mHTR2A beta-arrestin complementation, luminescence; percent of 30 µM serotonin response. activation, % at 7.6 µM. P35363. AID 624169;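 active = activation above a run cutoff, the mean activation of all tested compounds plus 3 SD, cut at about 14% in these data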;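 note: 0% = plate median of compound wells and 100% = 30 µM serotonin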
ABHD5 PLIN5 PPI = blocks binding of human ABHD5 to perilipin-5 | AID 602281 | Q00G26+Q8WTS1 | hit rate 0.78% among 360,000 | Split G. princeps luciferase complementation, luminescence, 4 h | inhibition, % at 4 µM;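 active = inhibition above the mean inhibition across every tested compound plus 3 SD, cut at about 22% in these data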;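 note: 0% = DMSO only wells and the 100% control is not disclosed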
ABHD5 PLIN5 conf = ABHD5-PLIN5 interaction inhibition, confirmed. shares compounds with ABHD5 PLIN5 PPI. biochemical ABHD5-PLIN5 interaction, luminescence. inhibition, % at 4 µM. hit rate 67% among 2,200. AID 651612; in the data active = inhibition above about 23%;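 note: 0% = DMSO vehicle wells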
HNF4 counter = counter-screen for ABHD5-PLIN5 inhibitors: HNF4 split-luciferase | HNF4 dimerization, luminescence, biochemical | hit rate 77% among 2,200 | shares compounds with ABHD5 PLIN5 PPI | inhibition, % at 4 µM;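 active = mean inhibition across replicate wells exceeding the computed hit threshold, cut at about 13% in these data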;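 note: light from luciferase halves that rejoin when HNF4 fusion proteins dimerize; 0% = DMSO only wells and the 100% control is not given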
Active calls of the source: *. Only some compounds are listed: those with a hit (about 2.3% of all), similar ones and a draw of the others.

How did CC(C)C[C@H]1CNC(=S)N1C[C@H]1CCCN1C[C@H](CC(C)C)N1C[C@H](Cc2ccc(O)cc2)N(CCc2ccccc2)C1=S do in these assays?
Exocytosis inh: 34.1; m5-HT2A agonist: -1.1; ABHD5 PLIN5 PPI: 26.1*; ABHD5 PLIN5 conf: 3.1; HNF4 counter: 10.8

What do the screens show for `Cc1ccc(-c2ccc(C3C(C#N)=C(N)Oc4n[nH]c(C)c43)o2)cc1` (stereo not drawn)?
Exocytosis inh: -1.6; NTR1 agonist: 14.7; Beta2AR agonist: 16.8; m5-HT2A agonist: 2.6; ABHD5 PLIN5 PPI: 23.7*; ABHD5 PLIN5 conf: 26.5*; HNF4 counter: 44.1*

How did O=C(CC(Nc1cccc(Cl)c1Cl)C(=O)O)c1ccccc1 (stereo not drawn) do in these assays?
Exocytosis inh: -0.3; NTR1 agonist: -0.3; Beta2AR agonist: -1.4; m5-HT2A agonist: -1.5; ABHD5 PLIN5 PPI: 85.5*; ABHD5 PLIN5 conf: 14.7; HNF4 counter: 73.1*

How did COc1ccc(S(=O)(=O)N2CCN(Cc3ccc4c(c3)OCO4)CC2)cc1F do in these assays?
Exocytosis inh: 4.2; NTR1 agonist: 1.7; Beta2AR agonist: 7.1; m5-HT2A agonist: -3.3; ABHD5 PLIN5 PPI: 0.6

How did COc1ccc(C=C2CS(=O)(=O)CC(=Cc3ccc(OC)cc3)C2=O)cc1 do in these assays?
Exocytosis inh: -2.6; m5-HT2A agonist: -0.9; ABHD5 PLIN5 PPI: 93.8*; ABHD5 PLIN5 conf: 103.4*; HNF4 counter: 105.0*

How did CCNC(C(=O)c1c[nH]c2c(CC)cccc12)c1ccccc1 (stereo not drawn) do in these assays?
Exocytosis inh: 6.9; NTR1 agonist: -1.3; Beta2AR agonist: 13.3; m5-HT2A agonist: -4.5; ABHD5 PLIN5 PPI: -5.4

How did NCCc1ccn[nH]1 do in these assays?
Exocytosis inh: -2.5; NTR1 agonist: 4.4; Beta2AR agonist: -0.3; m5-HT2A agonist: 1.7; ABHD5 PLIN5 PPI: 1.6

How did C[C@H](CO)N1C[C@H](C)[C@@H](CN(C)Cc2ccc(Cl)c(Cl)c2)Oc2c(NC(=O)Cc3ccccc3)cccc2C1=O do in these assays?
Exocytosis inh: 22.1; NTR1 agonist: 18.6; Beta2AR agonist: 12.1; m5-HT2A agonist: -2.2; ABHD5 PLIN5 PPI: 26.3*; ABHD5 PLIN5 conf: 4.7; HNF4 counter: -0.1

What do the screens show for `O=C(CCc1ccccc1)NN1C(=O)C2C3C=CC(O3)C2C1=O` (stereo not drawn)?
Exocytosis inh: 0.8; NTR1 agonist: 0.5; Beta2AR agonist: 8.2; m5-HT2A agonist: 1.8; ABHD5 PLIN5 PPI: -3.3

How did CCCSc1nc2c(c(=O)[nH]c(=O)n2C)n1CC(O)COc1ccccc1 (stereo not drawn) do in these assays?
Exocytosis inh: -1.9; NTR1 agonist: 8.5; Beta2AR agonist: 5.0; m5-HT2A agonist: 3.2; ABHD5 PLIN5 PPI: 1.7

How did COc1ccc(OC)c(-c2csc(NC(=O)Cc3cccs3)n2)c1 do in these assays?
Exocytosis inh: -6.3; NTR1 agonist: 6.0; Beta2AR agonist: 32.3; m5-HT2A agonist: -0.4; ABHD5 PLIN5 PPI: 9.3

How did CCN(CC(=O)Nc1c(F)cccc1F)C(=O)CSCC(=O)Nc1ccc(OC)cc1 do in these assays?
Exocytosis inh: -0.9; NTR1 agonist: 1.1; Beta2AR agonist: 0.0; m5-HT2A agonist: -4.5; ABHD5 PLIN5 PPI: 26.1*; ABHD5 PLIN5 conf: 2.8; HNF4 counter: -4.5

Results for COCCNC(=O)c1[nH]c(C(F)(F)F)nc1-c1ccccc1 ?
Exocytosis inh: -2.0; m5-HT2A agonist: 1.2; ABHD5 PLIN5 PPI: 0.8

How did O=C(Nc1cccc(N2C(=O)C=CC2=O)c1)c1cccs1 do in these assays?
Exocytosis inh: 33.5; NTR1 agonist: 1.7; Beta2AR agonist: 52.8*; m5-HT2A agonist: -4.7; ABHD5 PLIN5 PPI: 29.7*; ABHD5 PLIN5 conf: 48.0*; HNF4 counter: 95.6*

How did CCOC(=O)c1c(CSc2ccccc2)oc2cc(Br)c(O)c(CN(C)C)c12 do in these assays?
Exocytosis inh: 3.8; NTR1 agonist: 5.4; Beta2AR agonist: -6.6; m5-HT2A agonist: -6.3; ABHD5 PLIN5 PPI: 10.3

Results for Clc1nssc1=Nc1nncs1 ?
Exocytosis inh: -4.1; NTR1 agonist: -0.9; Beta2AR agonist: 1.4; m5-HT2A agonist: -2.0; ABHD5 PLIN5 PPI: 72.5*; ABHD5 PLIN5 conf: 64.4*; HNF4 counter: 100.8*

How did CNc1ccc(Br)cc(C(=O)/C=C/c2cc(OC)ccc2OC)c1=O do in these assays?
Exocytosis inh: 1.7; NTR1 agonist: 0.3; Beta2AR agonist: 9.7; m5-HT2A agonist: -4.8; ABHD5 PLIN5 PPI: 25.7*; ABHD5 PLIN5 conf: 62.5*; HNF4 counter: 57.5*

What do the screens show for `COc1ccc(C(=O)Cn2nc(CNc3ccc(Br)cc3)[n+]3c2CCCCC3)cc1`?
Exocytosis inh: -2.2; NTR1 agonist: -0.9; Beta2AR agonist: -5.2; m5-HT2A agonist: -4.8; ABHD5 PLIN5 PPI: 37.1*; ABHD5 PLIN5 conf: 23.2*; HNF4 counter: 14.2*

Results for CC(=O)N(C1=C(Cl)C(=O)c2ccccc2C1=O)C1CCCCC1 ?
Exocytosis inh: 89.9*; NTR1 agonist: 12.9; Beta2AR agonist: 63.8*; m5-HT2A agonist: -0.4; ABHD5 PLIN5 PPI: 32.6*; ABHD5 PLIN5 conf: 84.3*; HNF4 counter: 109.8*

What do the screens show for `Cc1[nH]nc2c1C(c1ccc(-c3ccc(Cl)cc3)o1)C(C#N)=C(N)O2` (stereo not drawn)?
Exocytosis inh: -0.2; NTR1 agonist: 0.7; Beta2AR agonist: -0.7; m5-HT2A agonist: 7.6; ABHD5 PLIN5 PPI: 27.5*; ABHD5 PLIN5 conf: 16.8; HNF4 counter: 43.6*

How did CCNC(=O)C1(C)CCN(C(=O)c2cccc(C(F)(F)F)c2)C1 (stereo not drawn) do in these assays?
Exocytosis inh: inconclusive; m5-HT2A agonist: 9.4; ABHD5 PLIN5 PPI: -6.3

How did Cc1ccc(S(=O)(=O)N2C[C@H]3n4c(=O)ccc(=O)n4C[C@H](OC(=O)NCc4ccccc4F)[C@@]3(O)C2)cc1 do in these assays?
Exocytosis inh: -2.2; m5-HT2A agonist: -1.0; ABHD5 PLIN5 PPI: 25.3*; ABHD5 PLIN5 conf: 48.7*; HNF4 counter: 42.2*

How did CN(C)c1ccc(C=c2c3ccccc3n3c2cc(-c2ccc(Cl)cc2)[n+]3C)cc1 do in these assays?
Exocytosis inh: 35.3; Beta2AR agonist: -274.6; m5-HT2A agonist: -5.0; ABHD5 PLIN5 PPI: 17.6

What do the screens show for `COc1cc(C(=O)/C=C/c2cccnc2)ccc1O`?
Exocytosis inh: 6.3; NTR1 agonist: 2.9; Beta2AR agonist: 21.8; m5-HT2A agonist: -9.7; ABHD5 PLIN5 PPI: 24.2*; ABHD5 PLIN5 conf: 60.8*; HNF4 counter: 54.8*

Results for COCCN(C(=O)COC(=O)/C=C/c1cccc(C(F)(F)F)c1)c1c(N)n(CC(C)C)c(=O)[nH]c1=O ?
Exocytosis inh: -1.4; NTR1 agonist: 0.1; Beta2AR agonist: -1.4; m5-HT2A agonist: -2.8; ABHD5 PLIN5 PPI: -8.7

Results for COc1ccc(NC(=O)NN2CCN(C)CC2)cc1 ?
Exocytosis inh: 32.0; NTR1 agonist: 0.2; Beta2AR agonist: 0.6; m5-HT2A agonist: 3.6; ABHD5 PLIN5 PPI: -1.7

Results for COc1ccc(OC)c(C(=O)/C=C/c2cccnc2)c1 ?
Exocytosis inh: -3.1; NTR1 agonist: 6.1; Beta2AR agonist: 3.8; m5-HT2A agonist: -1.2; ABHD5 PLIN5 PPI: 38.5*; ABHD5 PLIN5 conf: 61.1*; HNF4 counter: 63.1*

Screening data from PubChem BioAssay.
